Bioassay records as filed in PubChem.
A selection: hits, their analogues and other compounds. The true share with any hit is near 1.1%.
OPRM1-OPRD1 ag = agonists of human mu-delta opioid receptor heterodimerization; activation, % at 9.3 µM; cells, OPRM1-OPRD1 heterodimerization, luminescence; P35372+P41143; AID 504326; 340,000 tested, 0.3% active; in the data active means activation above about 18%;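 further: 0% = vehicle-treated cells and 100% = reference agonist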
Target sequence (P35372 whole entry, looked up): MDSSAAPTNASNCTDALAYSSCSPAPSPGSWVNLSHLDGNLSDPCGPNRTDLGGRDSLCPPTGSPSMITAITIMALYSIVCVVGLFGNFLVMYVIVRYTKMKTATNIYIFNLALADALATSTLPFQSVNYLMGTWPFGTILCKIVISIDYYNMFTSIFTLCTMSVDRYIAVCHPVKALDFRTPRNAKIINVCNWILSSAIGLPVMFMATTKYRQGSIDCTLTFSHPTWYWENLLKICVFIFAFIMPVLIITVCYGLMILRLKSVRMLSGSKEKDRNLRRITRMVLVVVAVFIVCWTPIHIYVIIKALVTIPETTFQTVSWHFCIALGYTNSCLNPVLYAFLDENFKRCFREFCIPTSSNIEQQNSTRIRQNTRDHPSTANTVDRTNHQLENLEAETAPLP
Target sequence (P41143 whole entry, looked up): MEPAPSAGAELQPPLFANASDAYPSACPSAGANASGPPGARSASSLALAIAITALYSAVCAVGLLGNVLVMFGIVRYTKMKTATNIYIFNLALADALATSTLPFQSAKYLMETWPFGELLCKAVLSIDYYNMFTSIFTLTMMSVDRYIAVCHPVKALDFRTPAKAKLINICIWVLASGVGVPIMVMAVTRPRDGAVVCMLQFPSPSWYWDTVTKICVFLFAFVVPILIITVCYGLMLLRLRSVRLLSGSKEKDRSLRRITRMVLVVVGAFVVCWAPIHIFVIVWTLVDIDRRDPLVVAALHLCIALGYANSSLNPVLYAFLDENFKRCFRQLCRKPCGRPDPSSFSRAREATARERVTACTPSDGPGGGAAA
HTR5A ag = HTR5A agonism, opioid heterodimer counter-screen; activation, % at 9.3 µM; HTR5A agonist assay, luminescence, cell-based; 340,000 tested, 0.61% active; in the data active means activation mostly above about 9.5%, no sharp cut-off; inactive means mostly below about 7.6%;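 further: 0% = cells with vehicle only and 100% = reference agonist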
HTR5A inv ctr = counter-screen for OPRM1-OPRD1 inverse agonists: human HTR5A inverse agonism; HTR5A cell line, luminescence; inhibition, % at 9.3 µM; 340,000 tested, 0.083% active; in the data active means inhibition mostly above about 23%, no sharp cut-off; inactive means mostly below about 18%;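 further: 0% = cells with DMSO and 100% = no-cell wells with DMSO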
OPRM1-OPRD1 inv = inverse agonists of human mu-delta opioid receptor heterodimerization; P35372+P41143; cell-based MOR-DOR heterodimer luminescence, inverse agonism; inhibition, % at 9.3 µM; 340,000 tested, 0.21% active; AID 504357; in the data active means inhibition above about 22%, passing the limit was not always enough;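 further: 0% = cells with DMSO and 100% = wells without cells with DMSO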
Active calls of the source: *.

SMILES | OPRM1-OPRD1 ag | HTR5A ag | HTR5A inv ctr | OPRM1-OPRD1 inv
Cc1ccccc1NC(=O)Cc1nc(COC(=O)c2ccc(O)cc2O)cs1 | -1 | 6 | -3 | 6
CCOC(=O)c1sc(NNC(=O)c2ccc(C)cc2)nc1C | 0 | 0 | -16 | 2
Nc1nonc1C(=O)NCCNCc1cc(Br)ccc1OCc1ccc(F)cc1 | 4 | -4 | 9 | -17
C/C(CC(=O)Nc1ccc(C)c(Cl)c1)=N\NC(=O)Cc1ccccc1 | 1 | 12* | -32 | -7
O=C(CCCCCn1c(=S)[nH]c2ccc(N3CCOCC3)cc2c1=O)NCc1ccccc1Cl | 7 | 0 | -12 | -35
COc1ccc(C)cc1NC(=O)CN1CCN(S(=O)(=O)c2ccc3ccccc3c2)CC1 | -2 | -4 | -1 | 6
COc1ccc(NC(=O)COC(=O)[C@@H]2CCCN2S(=O)(=O)c2ccccc2F)c(OC)c1 | -1 | 6 | -16 | 6
CN(C(=S)Nc1ccc(SC(F)F)cc1)c1ccc(O)cc1 | 7 | 2 | 4 | -36
COc1ccc(Cl)cc1C(=O)Nc1ccc(Br)c(C)n1 | -1 | 3 | -8 | 4
Cc1ccc(-c2cc(C(=O)Nc3cccnc3)c3ccccc3n2)s1 | 8 | 10* | -33 | -41
CN(C)CCCN(C(=O)c1ccc(N2C(=O)CCC2=O)cc1)c1nc2c(F)cccc2s1 | -2 | 13* | -36 | 12
CCOC(=O)c1cc(CNC(=O)c2c(C)oc3c2CCCC3)c(C)o1 | 1 | 11* | -3 | -6
O=c1c2c(n3cnnc3n1-c1ccccc1)-c1ccccc1CC21CCCC1 | -4 | 13* | -7 | 18
Cc1cc(NC(=O)c2ccc(COc3ccccc3Cl)o2)no1 | 3 | 9.7* | -12 | -15
CCN(CC)S(=O)(=O)c1ccc(NC(=O)COc2c(OC)cccc2OC)cc1 | 0 | 13* | 3 | 2
Cc1cc(NC(=O)CSc2nccn2C)n(-c2ccccc2)n1 | 1 | 14* | -20 | -6
CC1CC(C)CN(c2ncc3c(n2)CC(c2ccccc2Cl)CC3=O)C1 (stereo not drawn) | -2 | 2 | -33 | 13
CN(Cc1ccccc1)C(=O)CCCn1c(=O)[nH]c2cc(Cl)ccc2c1=O | -1 | 13* | 13 | 6
CCOc1ccc(-c2nonc2NC(=O)c2ccco2)cc1OCC | 1 | 13* | -5 | -6
Cc1ccc(N(CC(=O)N=Nc2c(O)[nH]c3ccccc23)S(C)(=O)=O)c(C)c1 | -3 | 2 | 2 | 15
C/C(=N/OC(=O)c1ccccc1Br)c1ccc(C)cc1 | 6 | 5 | -15 | -33
O=C(Nc1ccccc1C(F)(F)F)NC1CCCCCCC1 | 2 | 5 | -4 | -10
Cc1ccc(S(=O)(=O)N2CCN(C(=O)c3cc(S(=O)(=O)N4CCOCC4)ccc3Cl)CC2)c(C)c1 | -2 | 13* | -18 | 7
CCc1c(C)nc2ncnn2c1N1CCCC(C(=O)NCc2ccc3c(c2)OCO3)C1 (stereo not drawn) | -2 | 0 | -29 | 10
COc1ccc(N2Cc3ccc(OC)c(OC)c3C2=O)cc1 | -1 | 1 | -3 | 4
SMILES | OPRM1-OPRD1 ag | HTR5A ag | HTR5A inv ctr | OPRM1-OPRD1 inv
Cc1cc(OC(C)C(=O)NCC2CCCO2)cc(C)c1Cl (stereo not drawn) | -3 | 11* | -11 | 17
Fc1ccc(-c2csc3nnc(SCc4cccnc4)n23)cc1 | 0 | 2 | 12 | 3
Cc1ccc2nc(-c3ccccc3)cc(C(=O)Nc3cccnc3)c2c1 | 8 | 13* | -27 | -30
CC1CCCC/C1=N\NS(=O)(=O)c1ccc(Br)cc1 (stereo not drawn) | 3 | 11* | -87 | -17
O=S(=O)(Nc1ccc(-c2ccc3nncn3n2)cc1)c1ccc(Cl)s1 | 1 | 10* | -5 | -7
O=C(CCc1ccccc1)NC(c1cccs1)c1cc(Cl)c2cccnc2c1O (stereo not drawn) | 3 | 13* | -37 | -17
CCOc1ccccc1N1CCN(Cc2cn[nH]c2-c2ccc(F)cc2)CC1 | 0 | 14* | -14 | 1
CC1CCN(S(=O)(=O)c2ccc(NC(=O)Cn3nnc(-c4ccccc4)n3)cc2)CC1 | 31* | 16* | -42 | -168
CCOC1Cc2ccccc2N(C(N)=O)c2ccccc21 (stereo not drawn) | 1 | 1 | -9 | -6
C=CCn1c(CCc2ccccc2)nnc1SCC(N)=O | 1 | 3 | -11 | -3
Cc1ccc(-n2nc3c(c2NC(=O)c2ccco2)CS(=O)C3)c(C)c1 (stereo not drawn) | -3 | -3 | 9 | 16
O=C(c1ccccc1Cl)N1CCC(N2CCC(C(=O)N3CCCC3)CC2)CC1 | -1 | 13* | -14 | 3
Cc1c(OCC(=O)NCc2ccncc2)ccc2c3c(c(=O)oc12)CCC3 | -4 | 12* | -46 | 20
